# Assay results as given in PubChem BioAssay AID431 (Sanford-Burnham Center for Chemical Genomics, 2006).
# The whole screen tested about 63,000 compounds, of which about 1,100 (1.7%) were called active. The sample holds actives, similar compounds and a random draw of the others, so the mix is not that of the screen. Entries with a potency or affinity are not part of this list. A number with no mark means an inactive call.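 How the source made its calls: active means compounds whose percent cytotoxicity in the single-dose primary screen, scaled between solvent and toxic-drug controls, exceeds 50; inactive means the rest.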
# Test: viability loss of HPDE-C7K cells – cell-based, fluorescence, HTS, primary screen (AID 431);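 further: 0% = DMSO solvent wells and 100% = doxorubicin-treated wells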
# Settings: HPDE-C7K KRASV12 cells, Alamar Blue viability, 48 h; at 10 µM; stronger effect = higher value
row,Compound,cytotoxicity
1,N#CC1=C(N)SC(N)=C(C#N)C1c1ccnc2ccccc12,-13.5%
2,CC(C)OC(=O)CCC1(C(=O)O)CCC(=O)NC1 (stereo not given),-7.1%
3,CCC1S/C(=C(\C#N)C(=O)NCc2ccco2)N(c2ccc(F)cc2)C1=O (stereo not given),-16.6%
4,COc1ccccc1-c1nc(C#N)c(N2CCc3ccccc3C2)o1,20.5%
5,C/C=C/Cn1c(SCc2ccc(Cl)cc2)nc2c1c(=O)[nH]c(=O)n2C,8.2%
6,CCSc1nnc(NC(=O)c2ccc(C)o2)s1,-3.8%
7,Cc1cccn2c(=O)c(/C=N/O)c(N3CCCCC3)nc12,3.4%
8,Fc1ccc(C2=Nn3c(nnc3-c3n[nH]c4c3CCC4)SC2)cc1,1.2%
9,CN(C)CC(=O)Nc1cc(C(F)(F)F)ccc1Cl,-7.9%
10,Brc1ccc(-c2nc(-c3ccncc3)no2)o1,0.3%
11,COCCCN1C(=O)c2[nH]nc(-c3cc(C)cc(C)c3O)c2C1c1ccc(O)c(OC)c1 (stereo not given),12%
12,CCC(c1nnnn1Cc1ccccc1)N(Cc1ccco1)Cc1cc2cc(OC)ccc2[nH]c1=O (stereo not given),22.2%
13,Cc1nn(Cc2ccc(C(=O)NC3CCCCC3)o2)c(C)c1Br,10.5%
14,CCCCCC(=O)Nc1cccc(-c2nc3ncccc3o2)c1,-7%
15,CC1=Nn2c(nnc2-c2ccco2)SC1,-17.8%
16,CC(=O)Nc1cc(-c2nn3c(C)nnc3s2)ccc1C,6.7%
17,Cc1oc(-c2cccs2)nc1CS(=O)CC(=O)NCCCOC(C)C (stereo not given),-12.2%
18,Cc1ccc(-c2cc(-c3ccc(Cl)cc3)c(C#N)c(N)n2)o1,74.2% (active)
19,CCN(CC)c1ccc(NC(=O)c2c(OC)cccc2OC)c(C)c1,-0.6%
20,O=C(NCCCc1ccccc1)c1ccccc1O,-6.1%
21,O=C(Nc1ccc2c(c1)OCCO2)C1CCN(C(=O)c2ccc(Br)cc2)CC1,4.7%
22,CC(NC(=O)Nc1nccs1)(C(F)(F)F)C(F)(F)F,-3.9%
23,O=C(CS(=O)(=O)c1ccccc1)N1CCCCCC1,-9.5%
24,CCOC(=O)CSC1=C(C#N)C(c2ccco2)C(C(=O)Nc2cccc(C(F)(F)F)c2)=C(C)N1 (stereo not given),28.1%

row,Compound,cytotoxicity
1,CC1(C)C(=O)Nc2ccccc2N1C(=O)CN1C(=O)c2ccccc2C1=O,-3.5%
2,Cc1ccc2c(c1)N(CCC(=O)NCc1ccc3c(c1)OCO3)C(=O)CO2,-4.5%
3,CCOC(=O)n1ccc(C(=O)Nc2ccccc2F)n1,-9.8%
4,COc1cccc(NC2=NC3(CCCCC3)N=C(N)N2)c1,-1.1%
5,CN(C)CCCN1c2ccccc2CCc2ccccc21,20.3%
6,CCOC(=O)CSC1=C(C#N)C(c2ccco2)C(C(=O)OCc2ccccc2)=C(C)N1 (stereo not given),61% (active)
7,O=C1C(Cl)=C(NCC2CCCO2)C(=O)N1CCc1ccccc1 (stereo not given),-4.3%
8,CCOC(=O)C1CCCN(C(=O)c2ccc3c(c2)NC(=O)C(N2CCOCC2)S3)C1 (stereo not given),-2.6%
9,COc1cc(-c2nnc(-c3cccs3)o2)cc(OC)c1OC,-28.7%
10,Cn1c(=O)c2c(nc(NCCCN3CCOCC3)n2Cc2ccc(Cl)cc2)n(C)c1=O,-3.3%
11,C=CCc1ccccc1OCC(O)CN1CCN(c2ccc(OC)cc2)CC1 (stereo not given),9.3%
12,CCOC(=O)c1[nH]c2c(c1C)C(=O)CC(c1ccc(F)cc1)C2 (stereo not given),58.4% (active)
13,COc1ccccc1N1CCN(C(=O)c2nn(-c3ccccc3OC)c(=O)c3ccccc23)CC1,4.9%
14,CN(C)C=C1C(=O)c2ccccc2C1=O,48%
15,CCC(C)[C@H](NC(=O)NCc1cccs1)C(=O)OC (stereo not given in full),7.9%
16,CCOc1ccccc1C1CC(=O)Nc2cc3c(cc21)OCO3 (stereo not given),55.9% (active)
17,c1ccc(-c2csc(Nc3cccnc3)n2)nc1,4.5%
18,Cc1ccc2[nH]c3c(c2c1)CN(C(=O)CN1CCCc2ccccc21)CC3,54.4% (active)
19,Cc1n[nH]c(=O)nc1NCc1ccccc1,-17%
20,C=CCNc1nc(N2CCCCC2)c(C#N)c2c1CN(Cc1ccccc1)CC2,-1.7%
21,O=C(NCc1cccc(F)c1)c1noc2c1CCCC2,-1.2%
22,Cc1nnc(SCCn2c(N3CCN(C)CC3)nc3c2c(=O)[nH]c(=O)n3C)s1,-9.9%
23,COCC(=O)n1nc(-c2ccccc2)nc1NCc1ccc(F)cc1,-6%
24,COc1ccc2c(c1)-c1nc(NC(=O)c3cccs3)sc1CC2,80.1% (active)

row,Compound,cytotoxicity
1,Cc1ccc(-n2c(=O)c(C#N)cc3c(=O)n4ccccc4nc32)cc1,69.7% (active)
2,CCn1cc(/C=C(/C#N)S(=O)(=O)c2ccccc2)cn1,2.3%
3,Cc1cc(N2CCN(c3ccccc3)CC2)nc(-c2ccccc2)n1,-1.4%
4,O=C(NCc1ccc2c(c1)OCO2)c1cccc(Cl)c1,3.6%
5,CCCn1c(N)c(C(=O)CSc2nnc(-c3ccco3)n2Cc2ccccc2)c(=O)[nH]c1=O,-9.1%
6,COc1ccc(CC(=O)N2CCNC2=O)cc1,-17.1%
7,CCOC(=O)C1CCN(S(=O)(=O)c2ccc3c(c2)CCCN3C(C)=O)CC1,-5.4%
8,COc1ccccc1NC(=O)C1=C(C)Nc2nnnn2C1c1ccncc1 (stereo not given),-9.7%
9,Cc1nnc(NC(=O)c2ccc(S(=O)(=O)N3CCCCCC3)cc2)o1,6.5%
10,COc1ccc(N2CCN(C(=O)CN=C3NS(=O)(=O)C(c4ccc(C)cc4)=C3C)CC2)cc1,-1.4%
11,CSc1nc(-c2ccco2)cc(-c2ccccc2)c1C#N,45%
12,O=C(COn1nnc2ccc(Cl)cc21)NCc1ccccc1,3.7%
13,O=C(c1ccc(Cn2cc(Br)cn2)cc1)N1CCN(c2ccccc2)CC1,54.2% (active)
14,O=C(Nc1ccc(S(=O)(=O)N2CCOCC2)cc1)c1ccc(Br)o1,-9.2%
15,C=CCn1c(Cc2csc(N)n2)nnc1SCc1ccc(C(=O)OC)cc1,-10.3%
16,CCOc1ccc(C(=O)COC(=O)CC)cc1,-1.3%
17,Cc1ccc2cc(CN(Cc3ccc(F)cc3)Cc3nnnn3C3CCCC3)c(=O)[nH]c2c1,31.6%
18,CCn1c2ccccc2c2nnc(SCC(=O)NC(CC(C)C)C(=O)OC)nc21 (stereo not given),2.3%
19,O=C(Nc1ccc2oc(-c3ccccc3F)nc2c1)c1cncc(Br)c1,14.2%
20,COc1ccccc1N(CC(=O)N1CCCCCC1)S(C)(=O)=O,-11.5%
21,Cn1nnnc1SCCNC/C=C/c1ccccc1,14.4%
22,CCCSc1ccc2nc(NC(=O)OC)[nH]c2c1,63.4% (active)
23,Cc1ccc(C(C)C)c(OCc2nnc3n2CCCCC3)c1,-8.3%
24,COc1ccc(C)cc1NC(=O)CN(c1ccccc1)S(C)(=O)=O,-2.4%

row,Compound,cytotoxicity
1,Cc1nn(-c2ccccc2)c(C)c1C(=O)OC/C(O)=C(\C#N)c1nc2ccccc2[nH]1,13%
2,COc1cc(S(=O)(=O)N2CCC(N3CCCCC3)CC2)ccc1-n1cnnn1,12.7%
3,CCC(=O)Nc1cc(-c2nn(C)c(=O)c3ccccc23)ccc1N1CCCCC1,2%
4,O=C1CN(C(=O)c2ccc(Br)o2)C(c2ccccc2)c2cc(F)ccc2N1 (stereo not given),3%
5,CCOC(=O)N1CCC(NC(=O)Cn2c3c(c(-c4ccccc4Cl)cc2=O)CCC3)CC1,4.9%
6,O=C(COc1ccccc1)N(Cc1ccco1)c1ccc(O)cc1,-5.3%
7,Cc1cc(O)c(-c2n[nH]c3c2C(c2cccc(O)c2)N(Cc2cccnc2)C3=O)cc1Cl (stereo not given),9.3%
8,N#CCc1ccc(NS(=O)(=O)c2ccc(N3CCCC3=O)cc2)cc1,-0.7%
9,Cc1nc(Nc2nc(-c3ccccc3)cc(=O)[nH]2)nc2ccccc12,68.2% (active)
10,CCn1c(Cc2ccccc2)nnc1SCC(=O)Nc1nc2ccccc2s1,8.8%
11,O=C(Cc1cccs1)NCc1ccc2c(c1)OCO2,-5.9%
12,CCC(=O)Nc1ccc2c(c1)ncn2-c1ccccc1OC,-32.9%
13,Cc1ccc(C)c(OCC(=O)Nc2ccc3c(c2)OCO3)c1,-3.1%
14,Cn1cnc2c(N3CCCCC3)nccc21,3.7%
15,CCOC(=O)C1CCN(C(=O)c2oc3ccc(S(=O)(=O)N4CC(C)CC(C)C4)cc3c2C)CC1 (stereo not given),5.5%
16,CC(C)(C)C1CCc2onc(C(=O)Nc3cnn(Cc4ccc(F)cc4)c3)c2C1 (stereo not given),81.6% (active)
17,O=C(NC1CCCCC1)N1CCC(n2c(=O)[nH]c3ccccc32)CC1,-0.1%
18,COc1ccc(C2CCCN2C(=O)Nc2ccc(F)cc2)cc1OC (stereo not given),-15.2%
19,CCOC(=O)CN1C(=O)C(O)(CC(=O)c2ccco2)c2ccccc21 (stereo not given),-77.9%
20,COc1ccc(C(C(O)C(=O)c2c[nH]c3ccccc23)N2CCN(c3ccc(OC)cc3)CC2)cc1 (stereo not given),50.4% (active)
21,O=C(NCc1ccco1)C(c1cccnc1)N(C(=O)Cn1nnc2ccccc21)c1ccc(F)cc1 (stereo not given),9.8%
22,CC1CCCN(CCCNC(=O)c2coc3nc4ccccc4nc23)C1 (stereo not given),9.2%
23,O=C(O)C1CCN(c2nc(-c3ccccc3)nc3c2oc2ccccc23)CC1,27.2%
